Bioassay records from PubChem BioAssay.
Hits are enriched below; roughly 2.2% of the tested compounds scored in any of these assays.
FAS-TE inh = FAS thioesterase domain inhibitors, primary screen, biochemical, fluorescence intensity, uHTS; actives 0.67% (n = 360,000); recombinant FAS-TE, OMFH fluorogenic substrate, fluorescence endpoint; inhibition, % at 15 µM;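 active = compounds whose normalised, plate-corrected inhibition of enzyme fluorescence in the single-dose primary screen is 50% or more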
PLC-gamma1 inh = PLC-gamma1 enzyme inhibitors, primary screen, biochemical, fluorescence, purified enzyme | 1-phosphatidylinositol 4,5-bisphosphate phosphodiesterase gamma-1 (Homo sapiens), P19174 | fluorogenic substrate | inhibition, % at 12.2 µM | actives 0.84% (n = 370,000) | AID 720700, 2013; in the data active = inhibition above about 9.5%
Cardio protect = cardioprotection against H2O2-induced cell death, primary screen, uHTS, H9c2 cells, ATPLite luminescence; H9c2 cardiomyocytes, H2O2 injury protection, 2 h; protection from H2O2 cell death, % at 20 µM; actives 0.63% (n = 360,000); AID 588492, 2011;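 active = compounds giving at least 50% protection of heart cells from peroxide-induced death in the single-dose screen, raw or plate-pattern-corrected value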
PLC-beta3 inh = human PLC-beta3 inhibitors, primary screen, biochemical, fluorescence | 1-phosphatidylinositol 4,5-bisphosphate phosphodiesterase beta-3 (Homo sapiens), Q01970 | Purified PLC-beta3, fluorogenic substrate | inhibition, % at 12.2 µM | actives 0.18% (n = 370,000); in the data active = inhibition above about 11%
Target sequence (Q01970 whole entry, looked up): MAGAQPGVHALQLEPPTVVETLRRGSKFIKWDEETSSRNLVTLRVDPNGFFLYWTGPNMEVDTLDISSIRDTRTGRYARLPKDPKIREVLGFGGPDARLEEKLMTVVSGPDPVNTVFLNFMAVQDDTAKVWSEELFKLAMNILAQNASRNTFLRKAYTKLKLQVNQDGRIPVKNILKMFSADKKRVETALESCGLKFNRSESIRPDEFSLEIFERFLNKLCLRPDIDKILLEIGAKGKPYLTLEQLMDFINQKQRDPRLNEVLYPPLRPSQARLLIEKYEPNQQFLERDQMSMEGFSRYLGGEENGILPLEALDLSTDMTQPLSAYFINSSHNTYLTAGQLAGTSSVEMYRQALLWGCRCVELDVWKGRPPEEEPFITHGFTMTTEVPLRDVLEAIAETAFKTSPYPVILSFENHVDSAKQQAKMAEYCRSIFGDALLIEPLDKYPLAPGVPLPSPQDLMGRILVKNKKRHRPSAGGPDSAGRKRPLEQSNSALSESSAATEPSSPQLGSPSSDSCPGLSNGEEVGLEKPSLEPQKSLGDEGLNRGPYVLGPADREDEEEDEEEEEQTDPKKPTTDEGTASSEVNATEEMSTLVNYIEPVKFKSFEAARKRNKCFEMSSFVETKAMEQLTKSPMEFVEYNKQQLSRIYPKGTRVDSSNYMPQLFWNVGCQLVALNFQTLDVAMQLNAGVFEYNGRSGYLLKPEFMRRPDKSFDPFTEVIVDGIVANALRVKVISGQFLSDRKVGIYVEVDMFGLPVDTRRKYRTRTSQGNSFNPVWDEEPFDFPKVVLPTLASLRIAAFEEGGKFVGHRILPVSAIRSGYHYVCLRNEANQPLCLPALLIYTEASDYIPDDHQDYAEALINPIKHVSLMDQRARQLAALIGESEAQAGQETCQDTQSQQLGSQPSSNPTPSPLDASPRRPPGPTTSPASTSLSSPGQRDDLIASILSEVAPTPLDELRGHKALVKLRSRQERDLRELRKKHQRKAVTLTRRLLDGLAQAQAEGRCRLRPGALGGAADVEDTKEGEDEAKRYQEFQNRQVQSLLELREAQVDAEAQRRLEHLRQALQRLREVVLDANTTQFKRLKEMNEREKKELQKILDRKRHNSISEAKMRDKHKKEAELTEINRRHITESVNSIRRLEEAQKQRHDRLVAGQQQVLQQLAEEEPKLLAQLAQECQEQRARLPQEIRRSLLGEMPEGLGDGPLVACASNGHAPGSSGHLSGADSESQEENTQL
FAS-TE inh conf = FAS thioesterase domain inhibitors, confirmation, biochemical, fluorescence intensity, single concentration; inhibition, % at 15 µM; actives 45% (n = 2,300); recombinant FAS-TE, OMFH fluorogenic substrate; AID 624325, 2012; shares compounds with FAS-TE inh;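 active = compounds inhibiting the enzyme by at least 50% at 15 µM in any one of the replicates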
Large screens that a line does not name were inactive (follow-up assays come after a bar, where shown).

NC(=O)N/N=C\c1cc(Br)ccc1O	none
CC(COc1ccccc1C#N)CN1CCC(C(O)(c2ccccc2)c2ccccc2)CC1 (stereo unspecified)	none (no result: FAS-TE inh, Cardio protect)
Nc1cc(-c2ccc(OC(F)(F)F)cc2)nn1-c1ccc(Cl)c(Cl)c1	FAS-TE inh 58 | FAS-TE inh conf inactive
O=C(NCc1ccccn1)C1CCN(Cc2cnn(-c3ccccc3)c2-n2cccc2)CC1	none
CCOCCCNC(=O)CCC(=O)NNc1nc2ccccc2c2nc(-c3ccccc3)nn12	Cardio protect 53.7
CCCCn1c(NC(=O)c2ccco2)c(S(=O)(=O)c2ccc(C)cc2)c2nc3ccccc3nc21	none
C[C@@]12C(=O)Nc3ccc(Cl)cc3C(=O)N1[C@H]1c3cc(Br)ccc3OC[C@@H]1[C@@H]2c1ccccc1	FAS-TE inh 91 | FAS-TE inh conf inactive
Cc1ccc2c(c1)[C@H]1[C@H](CO2)[C@H](c2ccccc2)[C@]2(C)C(=O)Nc3cc(F)c(F)cc3C(=O)N12	FAS-TE inh 76 | FAS-TE inh conf inactive
Cc1cc(C)cc(N(C(=O)CNS(=O)(=O)c2ccccc2)C(C(=O)NCc2ccccc2)c2ccc(C)o2)c1 (stereo unspecified)	none
COc1ccc(-c2nn(-c3ccccc3)cc2/C=N/NC(=O)c2cccc(S(=O)(=O)Nc3ccccc3OC)c2)cc1	FAS-TE inh 54 | FAS-TE inh conf inactive
Cn1c(SC2CCCC2)nnc1-c1ccco1	none (no result: FAS-TE inh, Cardio protect)
COc1ccc(/C=C/C(=O)Nc2cc(S(=O)(=O)N3CCCCC3)ccc2N2CCCCC2)cc1OC	FAS-TE inh 90 | FAS-TE inh conf inactive
O=C(Nc1ncc(S(=O)(=O)c2ccc([N+](=O)[O-])cc2)s1)c1cccc2ccccc12	FAS-TE inh 56 | FAS-TE inh conf inactive
CCN1C(=O)[C@H]2[C@@H](c3ccc(-c4ccc5c(c4)OCO5)cc3)N[C@@](Cc3ccccc3)(C(=O)OC)[C@H]2C1=O	FAS-TE inh 67 | FAS-TE inh conf inactive
Cn1c(=O)c2[nH]c(Cc3cccc(O)c3)nc2n(C)c1=O	none
NS(=O)(=O)c1ccc(NC(=S)NCCc2ccccc2)cc1	none
COc1ccc(-c2nnc(SCC(=O)N/N=C(\C)c3ccc(-c4ccccc4)cc3)n2-c2ccc(C)cc2)cc1	none (no result: FAS-TE inh, Cardio protect)
O=C(CN1C(=O)S/C(=C\c2ccccc2)C1=O)Nc1cc([N+](=O)[O-])ccc1O	FAS-TE inh 81 | FAS-TE inh conf 82
O=C(NCCc1nc2ccccc2[nH]1)c1ccc(Cl)c([N+](=O)[O-])c1	none
Cc1nn(-c2ccccc2)c(C)c1/C=N/NC(=O)c1cc(O)cc(O)c1	none
C[C@@]12C(=O)Nc3ccccc3C(=O)N1[C@H]1c3cc(Br)ccc3OC[C@@H]1[C@@H]2c1ccccc1	FAS-TE inh 92 | FAS-TE inh conf 47
CCN(Cc1ccccc1)C(=O)c1c[nH]c2ccc(S(=O)(=O)N(C)CCC#N)cc2c1=O	FAS-TE inh 59 | FAS-TE inh conf 67
CCN(CC)c1ccc(C(=O)NNC(=O)CN2C(=O)NC(C)(c3ccccc3)C2=O)cc1 (stereo unspecified)	none
O=C(CNS(=O)(=O)c1cc2ccccc2s1)N1CCN(c2ccccn2)CC1	none (no result: FAS-TE inh, Cardio protect)
O=C(CSc1nc2ccccc2c(=O)n1-c1ccc(F)cc1)Nc1ccc(Cl)c(S(=O)(=O)N2CCOCC2)c1	FAS-TE inh 78 | FAS-TE inh conf inactive
C[C@@]12C(=O)N(Cc3ccc(F)cc3)CC(=O)N1[C@H]1c3cc(Cl)ccc3OC[C@@H]1[C@@H]2c1ccccc1	FAS-TE inh 84 | FAS-TE inh conf inactive
Cc1ccccc1C1=C/C(=C(\SS/C(C(=O)c2ccc(OCC(=O)O)c(Cl)c2Cl)=C2\C=C(c3ccccc3C)SS2)C(=O)c2ccc(OCC(=O)O)c(Cl)c2Cl)SS1	FAS-TE inh 83 | FAS-TE inh conf 88
Cn1c(=O)cc(OCC(=O)NCCCN2CCN(c3cccc(Cl)c3)CC2)c2ccccc21	Cardio protect 64
O=C(N1CCOCC1)N1CC[C@H]2[C@H](CCCN2Cc2cc(F)cc(F)c2)C1	none (no result: FAS-TE inh, Cardio protect)
Cc1onc(-c2ccccc2)c1C(=O)n1nnc2ccccc21	FAS-TE inh 52 | FAS-TE inh conf 51
COc1cc(/C=C/C(=O)Nc2ccc(N3CCCCC3)c(S(=O)(=O)Nc3ccccc3Cl)c2)cc(OC)c1OC	FAS-TE inh 58 | FAS-TE inh conf inactive
FC(F)(F)c1ccc(Cn2ccc3ccc(-c4ccc5ccn(Cc6ccccc6)c5c4)cc32)cc1	none (no result: FAS-TE inh, Cardio protect)
COc1ccc(C2=NN(C(=O)c3ccc(Cl)c([N+](=O)[O-])c3)C(c3ccccc3)C2)cc1 (stereo unspecified)	FAS-TE inh 56 | FAS-TE inh conf inactive
O=C(COC(=O)c1cc([N+](=O)[O-])ccc1N1CCOCC1)Nc1ccccc1OC(F)F	FAS-TE inh 74 | FAS-TE inh conf 79
O=C(NN=Cc1cccc([N+](=O)[O-])c1)c1cc(-c2cccnc2)nc2ccccc12	Cardio protect 51
CC(C)C(NS(=O)(=O)c1cccs1)C(=O)NCCCN1CCCCCC1 (stereo unspecified)	none
O=C(Cn1cc(C(=O)C2CC2)c2ccccc21)NCc1ccc2c(c1)OCO2	FAS-TE inh 59 | FAS-TE inh conf 55
Cc1ccc(/C=N/Nc2cn[nH]c(=O)n2)o1	none
COC(=O)C1CN(Cc2cn(Cc3ccc(C)cc3)nn2)CCS(=O)(=O)N1Cc1ccccc1 (stereo unspecified)	none (no result: FAS-TE inh, Cardio protect)
COc1ccc(S(=O)(=O)N2CCOCC2)cc1NC(=O)c1cccc2c(=O)c(C)c(-c3ccccc3)oc12	FAS-TE inh 93, Cardio protect 71 | FAS-TE inh conf inactive
O=C(Nc1ccc2c(c1)OCCO2)C1CCN(C(=O)c2ccc(Br)cc2)CC1	none
CC(C)(C)c1ccc(OCCC(=O)OCC(=O)N2c3ccccc3NC(=O)C2(C)C)cc1	FAS-TE inh 56 | FAS-TE inh conf 66
COc1cccc(OCC(C)CN2CCC(C(O)(c3ccccc3)c3ccccc3)CC2)c1 (stereo unspecified)	none (no result: FAS-TE inh, Cardio protect)
COc1cc(/C=N/NC(=O)c2ccc(=O)[nH]n2)ccc1O	none
O=C(COC(=O)c1cc([N+](=O)[O-])ccc1N1CCOCC1)c1ccc(OC(F)F)cc1OC(F)F	none
O=C(NCCC1=CCCCC1)c1ccc([N+](=O)[O-])cc1	none
CCC1CCCCN1c1ccc([N+](=O)[O-])cc1/C=N/NC(=O)Cn1c2ccccc2c(=O)c2ccccc21 (stereo unspecified)	FAS-TE inh 60 | FAS-TE inh conf inactive
Nc1c(C(=O)CSc2nnnn2-c2ccc(O)cc2)c(=O)[nH]c(=O)n1C1CC1	none
CCOC(=O)C1=C(COC(=O)c2cc(OC)c(OC)c(OC)c2)NC(=O)NC1C (stereo unspecified)	Cardio protect 60
